# ± gives the standard deviation.
# Test system: MILI (PIWIL2) piRISC loaded with L1MC piRNA (26 nt)
# Assay: pre-steady-state target cleavage rate (min^-1); guide: L1MC piRNA 5'p-UAACUAAAUACUAUGCAAGCUGUAGG; MIWI and MILI are mouse PIWI proteins and EfPiwi is from a freshwater sponge; tags in brackets are library labels; higher = faster piRNA-guided slicing of the target
# Details: auxiliary factor: none (no GTSF1)
# Method in brief: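 The pre-steady-state cleavage rate came from a burst-and-steady-state fit to pooled data from three Cleave-'n-Seq trials, in which uncleaved targets were sequenced and normalised to depth and to weakly complementary targets. Each reaction held 0.1 nM transcribed, DNA-blocked target RNA library and 1 nM active affinity-purified piRISC carrying one synthetic guide, with or without 500 nM GTSF1 partner protein, in HEPES–potassium acetate buffer at 33 °C for 0–8 or 0–960 min. k3 was capped at 0.0001 min^-1.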
row,Sequence,pre-steady-state target cleavage rate
1,UCCUGGAUGUGGUUGCAUUGUAUUUAGUUA,0.00721 ± 0.0036
2,UCCUGCUAGAGCUUGCAUAGUAUUUUGUUA,0.00521 ± 0.0022
3,UCCUGGAUGUCGUUGCAUAGUAUUUAGUUC [g2:g18:cont:t1C],0.00738 ± 0.0026
4,UCCUGCUACAGUCUUGCAUAGUAUUUAGUUA,0.00875 ± 0.0023
5,UCCUGGAUGUCGAUGCAUAGUAUUUAGUUU [g2:g17:cont:t1U],0.00618 ± 0.0021
6,UCCUGGAUGUCGUUACAUAGUAUUUAGUUA,0.00442 ± 0.0022
7,UCCUGGAUGUGCUUGAUAGUAUUUAGUUA,0.00463 ± 0.002
8,UCCUGGAUGAGCUUGCAUAGUAUAAUGUUA,0.00329 ± 0.0028
9,UCCUGGUCCAGCUUGCAUAGUAUUUAGUUA,0.0129 ± 0.0037
10,UCCUGGAUGUCGAUGCAUAGUACUUAGUUA,0.0058 ± 0.0019
11,UCCUGGAUGUGGAAGCAUAGUAUUUAGUUA,0.00344 ± 0.0029
12,UCCUGGAUCAGCAACCAUAGUAUUUAGAAA,< 0.0001
13,UCCUGGAUGUCCUUGCAUAGUAUCUUAGUUA,0.00566 ± 0.0029
14,UCCUGGAUGAGCAUGCAUAGUUUUUAGUUA,0.00788 ± 0.0023
15,UCCUGGAACAGCUUGCAUUGUUUUUAGUUA,0.00334 ± 0.0023
16,UCCUGGUACAGGAAGCAUAGUAUUUAGUAA,0.00332 ± 0.0019
17,UCCUGGAUGUCCUUGCAUUGUAUUAAGUUA,0.00424 ± 0.0019
18,UCCUGGAAGAGCUUGCAUAGUAUUAAGUUA,0.00346 ± 0.0028
19,UCCUGGAUGUCGAUGCAUAGUAUUUACGUUA,0.00337 ± 0.0029
20,UCCUGGAUGUCGAAGCAUAGUAUUUUGUUA,0.00241 ± 0.0023
21,UCCUGGAUGUCCUUGCUUAGUAUUUUGUUA,0.00384 ± 0.003
22,UCCUGGAUGUCAUUGCAUAGUAUUUAGUUA,0.0087 ± 0.0027
23,UCCUGGAACAGCUUGCUUAGUUUUUAGUUA,0.00375 ± 0.0024

# From the supplement of paper PMC10338343
